TRPML1 blocker: human mucolipin-1 channel inhibition; TRPML1-inducible cells, Ca2+ dye fluorescence, FDSS; hits give low values; inhibition of EC80 agonist-evoked calcium signal; activity change, negative = inhibition, % (test concentration not listed); hit rate 0.02% among 390,000; in the data active = activity change below about -50%; inconclusive = between about -30% and that limit;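 also: stimulus is agonist 54-4 at its EC80 concentration; % is scaled to controls: 0 for no effect and ±100 for the full control effect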
Target sequence (Q9GZU1 whole entry, looked up): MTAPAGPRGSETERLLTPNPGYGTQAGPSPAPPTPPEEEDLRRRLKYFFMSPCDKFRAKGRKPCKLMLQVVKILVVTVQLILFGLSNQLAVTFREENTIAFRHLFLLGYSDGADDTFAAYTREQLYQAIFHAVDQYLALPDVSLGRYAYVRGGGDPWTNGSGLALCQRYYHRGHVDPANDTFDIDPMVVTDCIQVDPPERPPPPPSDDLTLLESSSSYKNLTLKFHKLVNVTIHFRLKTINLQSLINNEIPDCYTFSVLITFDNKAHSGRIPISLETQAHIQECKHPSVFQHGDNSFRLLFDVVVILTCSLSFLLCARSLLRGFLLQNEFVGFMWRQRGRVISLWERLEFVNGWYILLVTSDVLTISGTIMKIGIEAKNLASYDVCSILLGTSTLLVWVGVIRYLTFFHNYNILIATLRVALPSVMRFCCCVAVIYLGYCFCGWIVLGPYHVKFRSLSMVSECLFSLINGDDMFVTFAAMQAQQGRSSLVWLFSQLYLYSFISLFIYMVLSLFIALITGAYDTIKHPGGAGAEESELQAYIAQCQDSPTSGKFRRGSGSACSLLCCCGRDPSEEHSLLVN
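Calcium fluorescence in TRPML1-DL cells induced overnight with Tet: a 110 s read after compound pin addition, then a 110 s antagonist read after challenge with 54-4 at 4 uM final (EC80).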
TRHR PAM: TRH receptor (human) allosteric enhancement; P34981; TRHR cells, fluo-8 calcium fluorescence, EC20 TRH enhancement; enhancement, % at 2 µM; hit rate 0.66% among 360,000; in the data active = enhancement above about 30%; also: 0% is about no effect
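TRHR-expressing cells loaded with fluo-8 calcium dye were read kinetically (ex 480/em 530) during compound addition, then stimulated with an EC20 of TRH (10 nM final). Enhancement of the Gq-mediated intracellular calcium response was scored.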
TRHR agonist: TRH receptor (human) agonism; TRHR cells, calcium flux fluo-8, FDSS agonist mode; hit rate 0.18% among 360,000; activation, % at 2 µM; in the data active = activation above about 30%; also: 0% is about no effect
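Read-out: compound-evoked intracellular calcium rise in TRHR cells, fluo-8 dye, kinetic FDSS fluorescence at 1 s/cycle following a 10-cycle baseline. Cells cultured overnight before dye loading (30 min–1.5 h, RT).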
KCNH2 3.1 block: inhibitors of human KCNH2 3.1 potassium channel isoform; U2OS KCNH2 3.1, thallium flux FluxOr; hits give low values; activity change, % (tested at about 1.8 µM); hit rate 0.95% among 340,000;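 active = maximum activity change below -70%; inconclusive = maximum activity change from -70% to -50%; inactive = maximum activity change above -50%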;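 also: thallium influx rate constant from kinetic fluorescence after stimulation buffer; % is scaled to controls: 0 for no effect and ±100 for the full control effect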
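Virally transduced U2OS (3.1 isoform, 4 h infection in dark at RT) → overnight 37 C → FluxOr + Red40 in HBSS/HEPES, 45 min → stimulation buffer, 2 min kinetic read → rate constant vs DMSO controls.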
hERG WT inh: KCNH2 (human, wildtype) channel inhibition | U2OS, BacMam KCNH2, thallium flux FluxOr; hits give low values | hit rate 0.37% among 340,000 | Q12809 | activity change, % at 1.84 µM | AID 720551;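 active = maximum activity change below -70%; inconclusive = maximum activity change between -70% and -50%; inactive = maximum activity change above -50%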; also: % is scaled to controls: 0 for no effect and ±100 for the full control effect
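U2OS cells transduced with wild-type KCNH2 virus are loaded with FluxOr dye for 45 min, and thallium flux is measured in kinetic reads before and after stimulation buffer. Rate constants are normalized to DMSO controls.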
TRPML1 agonist: human mucolipin-1 channel agonism | TRPML1-expressing cells, Ca2+ dye fluorescence, FDSS | activation, % (concentration not given with the values) | hit rate 0.12% among 410,000 | AID 624414; in the data active = activation above about 50%; inconclusive = mostly about 30% to 49%; also: 0% is about no effect
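Agonist activity was taken from a 110 s kinetic Ca2+ dye read on the FDSS after pinning compounds onto TRPML1-DL cells. The cells were seeded at 1,500/well with Tet inducer, incubated about 16 h, then dye-loaded at room temperature.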
An asterisk follows results filed as active; ? = inconclusive; nt = no result given; ! = a repeat was not active. Most compounds without a hit are left out; they make up all but 1.7% or so of the library.

SMILES	TRPML1 blocker	TRHR PAM	TRHR agonist	KCNH2 3.1 block	hERG WT inh	TRPML1 agonist
CCSc1ccc([C@@H]2[C@@H]3C(=O)N(CC)C(=O)[C@@H]3[C@]3(C(=O)OC)CCCN23)cc1	6	2	0	nt	nt	0
Cc1ccccc1CSCC(=O)NC1CCCC1	34	-4	0	1	-1	-1
Cc1ccc(-n2ccnc(NCCc3ccc(S(N)(=O)=O)cc3)c2=O)c(C)c1	20	-2	0	nt	nt	-1
O=C(CN1C(=O)c2ccccc2C1=O)NC1CCCCCC1	-3	33*	0	9	-3	1
S=C1NC[C@H](Cc2ccccc2)N1CC1CCN(CCCC2CCCC2)CC1	23	nt	nt	-88*	-40	0
CC(=O)C1=CCC(c2ccccc2)N(S(C)(=O)=O)C1 (centres undefined)	nt	nt	nt	nt	nt	-1
O=C(NCCC1=CCCCC1)c1ccc2c(c1)N(Cc1cccc(Cl)c1)C(=O)c1ccccc1S2=O (centres undefined)	7	0	0	nt	nt	1
CSc1nc2ccc3nc(NC(=O)c4ccccc4)sc3c2s1	-4	37*	0	-7	-5	0
COc1ccc(Cn2ccnc2SCC(=O)Nc2cccc(NC(C)=O)c2)cc1	-15	-4	0	-3	2	0
COc1ccc(-c2cc(C)no2)cc1S(=O)(=O)N1CCN(c2ccc([N+](=O)[O-])cc2)CC1	21	0	1	-106*	-78*	0
COc1ccc(CN2CCN(CC(=O)Nc3ccccc3C(=O)NC3CC3)CC2)cc1F	-6	0	1	-104*	-93*	0
CCOC(=O)c1cnc(-n2nc(C)cc2C)nc1NC1CCCCC1	7	-8	1	-12	-105*	1
Cc1ccc(NC(=O)CSc2nnc(-c3ccncc3)n2N)cc1C	15	3	2	-7	-204*	0
O=C(NCCc1nc2ccccc2[nH]1)/C(=C/c1ccc2c(c1)OCO2)NC(=O)c1ccc(Cl)cc1Cl	21	-21	0	-107*	-165*	-1
Oc1ccccc1-c1nc(NC2CCCC2)c2ccccc2n1	nt	31*	-1	-14	-5	nt
COc1cc(/C=N/NC(=O)CCN2CCN(C(c3ccccc3)c3ccccc3)CC2)ccc1O	4	1	-1	-106*	-43	0
CC(=O)CC(=O)Nc1cccc2c1CCCC2	5	4	0	-13	4	2
CN(C)c1ccc(/C=C/c2ccc3ccccc3[n+]2[O-])cc1	nt	nt	nt	nt	nt	107*
CC1CC(C)CN(c2ccc(-n3cnnn3)cc2[N+](=O)[O-])C1 (centres undefined)	33	-8	-1	-20	5	7
COc1cccc(C2C(C#N)=C(N)OC(C(C)(C)C)=C2C#N)c1 (centres undefined)	13	-6	0	-189*	-4	-1
CC(=O)c1cccc(NC(=O)C2CC(c3ccc(F)cc3)=NO2)c1 (centres undefined)	-20	-5	1	5	1	0
COc1ccc(N2CC(C(=O)Nc3ccc(N4CCOCC4)cc3)CC2=O)cc1 (centres undefined)	1	5	0	11	4	5
CCCCn1c(=O)c(CCC(=O)OCC(=O)NC(=O)NCCC(C)C)nc2ccccc21	6	30*	0	-26	2	2
O=C(NCc1ccc2c(c1)OCO2)c1ccc(Cl)c(S(=O)(=O)N2CCOCC2)c1	-12	-11	0	-94*	0	-1
COc1ccc(N(S(=O)(=O)c2ccccc2)S(=O)(=O)c2ccccc2)c(N)c1	10	-2	-1	-10	8	0
SMILES	TRPML1 blocker	TRHR PAM	TRHR agonist	KCNH2 3.1 block	hERG WT inh	TRPML1 agonist
COc1ccc(-c2cc(C)no2)cc1S(=O)(=O)N1CCN(c2ccccc2F)CC1	-4	1	-1	-15	-5	-1
S=C(NCc1ccco1)N1CCOCC1	3	0	0	7	-7	0
COc1cccc(C(=O)Nc2ccc(-c3cn4cccnc4n3)cc2)c1OC	14	0	-1	nt	nt	-1
Cc1ccc(CN2CCN(Cc3cccn3-c3nccs3)CC2CCO)cc1 (centres undefined)	1	11	1	-88*	-27	0
CCOc1ccc(C(=O)c2cn(Cc3ccccc3)c3c(F)cc(F)cc3c2=O)cc1	42	33*	-1	nt	nt	3
CCC(C(=O)N(C(C)C)C(C)C)c1ccccc1 (centres undefined)	12	3	0	-146*	-2	-1
O=C(CN1CCOCC1)N1CCOCC1	9	nt	nt	7	-7	0
Cc1noc(C)c1C(=O)Nc1nc(-c2cc(F)ccc2F)cs1	24	1	0	-135*	-1	2
Cc1ccc(S(=O)(=O)N2CCN(CC(=O)N/N=C\c3ccc(O)c(O)c3)CC2)cc1	-16	-1	0	7	-10	0
Cc1nnc(N2CCC(C(=O)NCCc3ccccc3Cl)CC2)c2nn(-c3ccccc3)c(C)c12	64	7	-1	nt	nt	2
CN(C)CCCNC(=O)c1cc(C(=O)Cc2ccccc2)c[nH]1	20	34*	1	-39	nt	0
CC(=O)COc1ccc2cc(-c3ccccc3)c(=O)oc2c1	1	-7	0	-3	22	-1
Cc1ccc(NC(=O)Cc2coc3ccc(C(C)C)cc23)cc1Cl	-14	3	-1	nt	nt	2
CCOc1cc(/C=C\c2[nH]c(=O)[nH]c(=O)c2[N+](=O)[O-])ccc1OC(C)CC (centres undefined)	-71*	-1	0	0	-2	-1
COc1ccc(NC(=O)CN(c2ccccc2C)S(C)(=O)=O)c(OC)c1	-9	31*	0	6	-10	1
O=C(Nc1ccccc1NC(=O)c1ccco1)c1ccco1	5	-7	-1	nt	-1	0
Cc1ccc(-n2cc(CN3CCC(CO)(Cc4cccc(C(F)(F)F)c4)CC3)cn2)cc1	25	7	0	-99*	-84*	1
COc1ccc(NC(=O)CSc2nnnn2C2CC3C=CC2C3)cc1 (centres undefined)	11	16	0	-3	-81*	-1
O=C(NCc1ccccc1F)C1CC(=O)N(c2ccc3c(c2)OCCO3)C1 (centres undefined)	7	-4	0	-7	-6	-1
CCC(=O)n1nc(-c2cccnc2)nc1NCc1ccccc1	27	0	0	-4	0	2
COc1ccc(CSC(=N)N)cc1[N+](=O)[O-]	-4	6	1	-20	15	0
O=C(Nc1nc2ccc(F)cc2s1)C1CC(=O)N(c2ccc3c(c2)OCCO3)C1 (centres undefined)	-4	-5	0	-6	1	1

Screening results as filed in PubChem.
